Measured values: PubChem BioAssay
Calls of active or inactive are those of the source. Unless noted, how the calls were made is not given here.

Key:
[1] = compounds binding Alexa647 anti-His antibody – biochemical, small-molecule microarray, 635 nm fluorescence, artefact control for SMM control protein annotation, primary screen (AID 1128); settings: higher = more signal;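 further: score merges feature fluorescence with signal-to-noise for each printed compound spot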
[2] = system: Human papillomavirus type 1a E7 protein (residues 1-88); experiment: HPV1a E7 small-molecule binders, primary screen, biochemical, small-molecule microarray, residues 1-88, 635 nm (AID 1129); settings: small-molecule microarray binding, fluorescence 635 nm; higher = more signal
[3] = target: Focal adhesion kinase 1 (Homo sapiens) (UniProt Q05397); experiment: PTK2 protein binding on printed compound slides – biochemical, small-molecule microarray, 635/667 nm fluorescence, BSA, DTT, primary screen (AID 1130); settings: 635 nm fluorescence, higher = more signal;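 further: composite of spot emission at 667 nm and signal to noise over triplicate slides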
[4] = system: Fibrinogen (Alexa647-labelled); experiment: Alexa647-fibrinogen binding to printed small molecules – biochemical, small-molecule microarray, 635/667 nm fluorescence, artefact control for SMM control-protein annotation, profiling panel (AID 1131); settings: fibrinogen-A647 binding fluorescence, higher = more signal;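 further: z-score merges 667 nm fluorescence with per-spot signal-to-noise over triplicate slides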
[5] = target: Follistatin (Homo sapiens) (UniProt P19883); experiment: FST protein binding to printed compounds – biochemical, small-molecule microarray, 635/667 nm fluorescence, primary screen (AID 1132); settings: 635 nm fluorescence, higher = more signal
[6] = target: Fibroblast growth factor 2 (Homo sapiens) (UniProt P09038); experiment: basic fibroblast growth factor binding to printed compounds – biochemical, small-molecule microarray, 635/667 nm fluorescence, primary screen (AID 1133); settings: FGF2, fluorescence 635/667, higher = more signal
[7] = JC-1 mitochondrial potential readout, lung cancer cells – cell-based, A549, JC-1 fluorescence, basal, 24 h, 100 nL, profiling panel (AID 1138); settings: higher = more signal;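 further: A549 lung adenocarcinoma cells under basal conditions with no added stimulus; test concentration not given here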
[8] = system: Lefty1; experiment: Lefty1 protein binding to printed compounds – biochemical, small-molecule microarray, 635/667 nm fluorescence, primary screen (AID 1139); settings: fluorescence 635/667, higher = more signal
[9] = system: wheat germ agglutinin (Triticum aestivum), Alexa647-labelled; experiment: Alexa647-WGA lectin binding to printed small molecules – biochemical, small-molecule microarray, 635/667 nm fluorescence, artefact control for SMM control-protein annotation, profiling panel (AID 1140); settings: WGA-A647 binding, 635 nm fluorescence, higher = more signal;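 further: score merges 667 nm feature emission with signal to noise over triplicate slides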
[10] = target: Luciferin 4-monooxygenase (Photinus pyralis) (UniProt P08659); experiment: inhibition of purified Photinus pyralis luciferase – biochemical, luminescence, purified enzyme, 2006 set, primary screen (AID 1141); settings: purified firefly luciferase, SteadyGlo luminescence, 30 min; higher = more signal, called active from +8 up or from −8 down;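 further: cell-free assay with purified firefly luciferase at 100 ng per well in PBS; test concentration not given here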
[11] = system: Wnt5a (protein binding on small-molecule microarray); experiment: small molecules binding Wnt5a protein – biophysical, small-molecule microarray, 635/667 nm fluorescence, primary screen (AID 1142); settings: 635 nm fluorescence, higher = more signal;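 further: fluorescence read at 667 nm with signal to noise per printed feature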
[12] = ATP-based viability of Huh7 replicon cells – cell-based, CellTiter-Glo luminescence, basal, 48 h, cytotoxicity control for HCV replication inhibitor project, primary screen (AID 1143); settings: higher = more signal, called active from +8 up or from −8 down;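 further: Huh7 hepatoma cells carrying a hepatitis C replication reporter with no stimulus; test concentration not given here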
[13] = Pseudomonas biofilm growth suppression – PAO1 strain, BacTiter-Glo luminescence, LB-PBS, primary screen (AID 1144); settings: P. aeruginosa PAO1 biofilm, 12 h, higher = more signal
[14] = basal CRE-LacZ reporter activity in PC12 – cell-based, unstimulated, primary screen (AID 1145); settings: no forskolin, luminescence, 4.5 h, higher = more signal, called active from +8 up or from −8 down
[15] = forskolin-driven CRE-LacZ activity in PC12 – cell-based, CRE-LacZ reporter, forskolin-stimulated, primary screen (AID 1146); settings: luminescence, 4.5 h, higher = more signal, called active from +8 up or from −8 down;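 further: PC12 cells with 6xCRE LacZ reporter stimulated by forskolin 10 µM; beta-galactosidase reporter signal reflecting CREB driven transcription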
[16] = target: Streptavidin (Streptomyces avidinii) (UniProt P22629); experiment: compounds binding control protein streptavidin – biophysical, small-molecule microarray, 635/667 nm fluorescence, artefact control for SMM compound annotation, primary screen (AID 1147); settings: higher = more signal;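 further: signal reflects streptavidin binding to arrayed compounds as a control protein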
[17] = probe aInhba binding on compound microarray – biochemical, small-molecule microarray, 635/667 nm fluorescence, primary screen (AID 1148); settings: higher = more signal;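 further: score merges 667nm spot fluorescence with signal-to-noise for antibody binding to printed compounds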
[18] = target: Torsin-1A (Homo sapiens) (UniProt O14656); experiment: TOR1A wild-type binding on microarray – cell lysate, small-molecule microarray, lysate, 635/667 nm, primary screen (AID 1149); settings: COS7 hTOR1A-WT lysate, 635 nm fluorescence, higher = more signal
[19] = target: Torsin-1A (Homo sapiens) (UniProt O14656); experiment: torsin A mutant lysate binding on microarrays – cell lysate, small-molecule microarray, COS7 lysate, 635/667 nm fluorescence, primary screen (AID 1150); settings: COS7 hTOR1A mutant lysate, 635 nm fluorescence, higher = more signal;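 further: score pools 667 nm emission and signal to noise measuring lysate protein binding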
[20] = system: Sonic hedgehog protein (Shh); experiment: Sonic hedgehog microarray binding compounds – biochemical, small-molecule microarray, 635/667 nm fluorescence, primary screen (AID 1151); settings: 635 nm fluorescence, higher = more signal;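 further: Shh protein binding to compounds spotted on small-molecule microarray slides; score combines spot fluorescence intensity with signal-to-noise across triplicate slides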

Chain of Streptavidin (Streptomyces avidinii) (P22629 whole entry, looked up): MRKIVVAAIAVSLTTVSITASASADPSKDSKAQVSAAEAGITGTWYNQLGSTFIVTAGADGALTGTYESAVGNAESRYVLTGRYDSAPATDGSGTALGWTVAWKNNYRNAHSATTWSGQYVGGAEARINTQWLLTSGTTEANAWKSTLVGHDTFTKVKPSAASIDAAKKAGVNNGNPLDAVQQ
Chain of Fibroblast growth factor 2 (Homo sapiens) (P09038 whole entry, looked up): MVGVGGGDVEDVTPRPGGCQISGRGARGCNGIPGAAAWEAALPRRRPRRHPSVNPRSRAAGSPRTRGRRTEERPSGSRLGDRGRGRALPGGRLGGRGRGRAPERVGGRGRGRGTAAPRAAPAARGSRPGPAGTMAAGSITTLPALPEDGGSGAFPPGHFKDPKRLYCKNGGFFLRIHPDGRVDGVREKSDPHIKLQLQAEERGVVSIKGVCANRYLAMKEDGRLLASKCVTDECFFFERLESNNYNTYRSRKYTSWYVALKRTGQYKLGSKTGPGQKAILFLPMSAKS
Chain of Follistatin (Homo sapiens) (P19883 whole entry, looked up): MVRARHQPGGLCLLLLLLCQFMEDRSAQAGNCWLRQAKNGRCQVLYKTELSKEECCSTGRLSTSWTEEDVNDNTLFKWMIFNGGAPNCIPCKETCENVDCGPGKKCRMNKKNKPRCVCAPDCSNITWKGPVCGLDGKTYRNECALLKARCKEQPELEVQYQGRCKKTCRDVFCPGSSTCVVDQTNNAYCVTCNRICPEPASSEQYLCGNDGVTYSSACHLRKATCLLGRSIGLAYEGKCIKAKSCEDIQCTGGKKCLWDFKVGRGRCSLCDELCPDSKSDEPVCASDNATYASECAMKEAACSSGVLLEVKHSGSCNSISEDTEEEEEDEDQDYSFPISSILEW
Chain of Torsin-1A (Homo sapiens) (O14656 whole entry, looked up): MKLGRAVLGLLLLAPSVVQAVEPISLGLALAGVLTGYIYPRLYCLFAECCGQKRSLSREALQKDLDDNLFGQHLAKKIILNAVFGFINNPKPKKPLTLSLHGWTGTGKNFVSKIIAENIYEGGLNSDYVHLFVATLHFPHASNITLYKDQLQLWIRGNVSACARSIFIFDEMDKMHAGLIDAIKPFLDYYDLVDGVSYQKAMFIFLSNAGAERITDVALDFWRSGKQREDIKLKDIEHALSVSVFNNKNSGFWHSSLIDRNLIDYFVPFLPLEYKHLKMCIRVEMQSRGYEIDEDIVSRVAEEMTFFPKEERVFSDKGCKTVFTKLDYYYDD
Chain of Focal adhesion kinase 1 (Homo sapiens) (Q05397 whole entry, looked up): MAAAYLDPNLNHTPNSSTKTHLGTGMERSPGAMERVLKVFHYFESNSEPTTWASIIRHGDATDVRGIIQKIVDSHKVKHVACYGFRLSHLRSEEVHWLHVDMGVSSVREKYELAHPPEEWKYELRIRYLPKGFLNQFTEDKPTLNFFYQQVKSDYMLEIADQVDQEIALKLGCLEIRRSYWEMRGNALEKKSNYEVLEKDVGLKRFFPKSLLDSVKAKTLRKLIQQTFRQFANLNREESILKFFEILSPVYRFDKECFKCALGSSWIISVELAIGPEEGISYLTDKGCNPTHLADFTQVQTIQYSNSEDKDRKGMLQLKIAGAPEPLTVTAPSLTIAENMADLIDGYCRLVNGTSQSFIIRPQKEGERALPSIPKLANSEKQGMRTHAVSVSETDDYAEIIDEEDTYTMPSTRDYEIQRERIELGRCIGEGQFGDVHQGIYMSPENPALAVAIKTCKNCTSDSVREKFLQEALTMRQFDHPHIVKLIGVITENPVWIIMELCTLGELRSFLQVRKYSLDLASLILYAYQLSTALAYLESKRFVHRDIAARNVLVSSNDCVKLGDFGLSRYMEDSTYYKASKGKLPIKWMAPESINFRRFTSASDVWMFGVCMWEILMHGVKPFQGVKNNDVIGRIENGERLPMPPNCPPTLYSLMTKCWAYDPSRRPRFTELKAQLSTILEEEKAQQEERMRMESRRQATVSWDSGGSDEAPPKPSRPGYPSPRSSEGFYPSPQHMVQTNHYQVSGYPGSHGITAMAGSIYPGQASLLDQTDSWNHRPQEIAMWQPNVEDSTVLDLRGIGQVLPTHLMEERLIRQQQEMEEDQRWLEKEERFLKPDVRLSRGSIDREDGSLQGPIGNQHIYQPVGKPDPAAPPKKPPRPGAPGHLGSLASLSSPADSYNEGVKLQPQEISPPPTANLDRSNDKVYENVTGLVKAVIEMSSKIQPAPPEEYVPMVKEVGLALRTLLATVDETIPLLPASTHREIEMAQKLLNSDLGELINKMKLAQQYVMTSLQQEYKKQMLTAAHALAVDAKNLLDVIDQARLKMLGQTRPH
Chain of Luciferin 4-monooxygenase (Photinus pyralis) (P08659 whole entry, looked up): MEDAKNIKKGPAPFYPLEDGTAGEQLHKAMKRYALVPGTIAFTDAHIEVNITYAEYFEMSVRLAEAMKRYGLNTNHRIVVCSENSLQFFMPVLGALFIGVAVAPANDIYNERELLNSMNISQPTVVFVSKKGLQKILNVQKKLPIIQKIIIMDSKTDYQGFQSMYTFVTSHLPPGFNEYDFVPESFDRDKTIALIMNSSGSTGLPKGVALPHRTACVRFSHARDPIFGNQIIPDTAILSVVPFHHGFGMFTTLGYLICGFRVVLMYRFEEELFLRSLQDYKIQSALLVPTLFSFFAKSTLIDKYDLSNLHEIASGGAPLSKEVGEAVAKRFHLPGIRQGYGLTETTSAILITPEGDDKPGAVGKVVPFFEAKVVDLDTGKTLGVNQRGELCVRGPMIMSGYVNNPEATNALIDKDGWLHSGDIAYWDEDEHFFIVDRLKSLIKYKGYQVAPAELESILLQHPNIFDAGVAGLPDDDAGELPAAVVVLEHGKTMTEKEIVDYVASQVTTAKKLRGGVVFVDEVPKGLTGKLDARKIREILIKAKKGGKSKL

SMILES	composite z-score [1]	composite z-score [2]	composite z-score [3]	composite z-score [4]	composite z-score [5]	composite z-score [6]	z-score [7]	composite z-score [8]	composite z-score [9]	z-score [10]	composite z-score [11]	z-score [12]	z-score [13]	z-score [14]	z-score [15]	composite z-score [16]	composite z-score [17]	composite z-score [18]	composite z-score [19]	composite z-score [20]
O=C1O[C@H](c2ccccc2)[C@H](c2ccccc2)N2[C@H]1[C@@H](C(=O)N1CCCCCCC1)[C@]1(C(=O)Nc3ccc(C#CC4(O)CCCCCC4)cc31)[C@H]2c1ccc(O)cc1	0.821	1.22	1.75	0.545	1.4	1.37	0.706	1.27	0.757	-0.0026 (inactive)	1.19	-3.1 (inactive)	-0.555 (inactive)	-0.168 (inactive)	-0.219 (inactive)	2.76	1.77	1.13	1.49	1.45
O=C1NC(=O)C2C1C=CC(C(O)c1ccccn1)N2Nc1ccc(Cl)cc1Cl (stereo not given)	0.713	0.676	0.473	0.717	0.101	0.0367	1.07	0.181	1.11	0.237 (inactive)	0.0314	0.203 (inactive)	-0.595 (inactive)	0.0535 (inactive)	-0.0259 (inactive)	1.16	-0.101	-0.117	0.175	-0.517
CC1CC/C=C\[C@H]2OC34C=CCN(CCN5CCOCC5)C(=O)[C@H]3N(C(C)CO)C(=O)[C@@H]4C2C(=O)O1 (stereo not given in full)	-0.172	-1.04	-0.421	-1.99	0.446	-0.439	0.224	0.582	-0.928	-1.39 (inactive)	-0.409	0.181 (inactive)	0.156 (inactive)	-0.0778 (inactive)	-0.0178 (inactive)	-1.16	-0.0933	-1.72	-1.58	1.41
Cc1ccc(S[C@]2(C(=O)NC(C)C)CC(=O)N(Cc3ccccc3Cl)[C@@H]2c2ccc(CO)cc2)cc1	0.568	0.424	-0.092	0.54	-0.568	-1.27	-0.718	-1.56	0.762	-0.426 (inactive)	-0.323	-2.67 (inactive)	-0.141 (inactive)	-0.295 (inactive)	0.506 (inactive)	-1.03	-0.149	-2.93	-1.86	-0.761
CN1C(=O)[C@@H]2[C@@H](CC(COc3ccccc3)=C([C@H](O)CCc3ccccc3)[C@@H]2CO)C1=O	-0.203	-0.438	-0.147	-0.163	0.009	0.364	2.02	-0.0412	0.488	-1.4 (inactive)	-0.0336	-1.03 (inactive)	0.272 (inactive)	1.67 (inactive)	-1.18 (inactive)	-0.448	-0.128	0.762	0.0706	0.497
COCCOC(=O)N1C(=O)[C@@]2(c3cc(C#CCCO)ccc31)[C@H](C(=O)N1CCCCCCC1)[C@H]1C(=O)O[C@H](c3ccccc3)[C@H](c3ccccc3)N1[C@@H]2c1ccccc1OCCO	0.573	1.19	0.686	0.885	1.45	0.819	-0.971	1.41	1.25	-1.29 (inactive)	0.985	-2.07 (inactive)	0.893 (inactive)	0.0655 (inactive)	-0.823 (inactive)	2.6	1.3	1.22	1.62	1.68
